Most compounds without a hit are left out; they make up all but 2.7% or so of the library.
Tau FP inhib: blocks human tau fibril formation measured by polarization. P10636. K18 P301L tau heparin fibrillization, Alexa594 FP, 6 h. Potency, µM (titrated, usually from 57.7 µM), for inactives: top-dose activity, negative = inhibition, hits mostly inhibitors. actives 0.39% (n = 280,000); note: potency is the fitted concentration of half-maximal effect; nearly all actives have a fitted effect of over 55% in size
Target sequence (P10636 561-689 P618L limits assumed): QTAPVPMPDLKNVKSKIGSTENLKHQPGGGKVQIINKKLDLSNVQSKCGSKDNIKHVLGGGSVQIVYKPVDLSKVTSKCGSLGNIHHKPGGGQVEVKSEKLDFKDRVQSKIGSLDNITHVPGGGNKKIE
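K18 P301L tau (15 uM unlabeled/0.24 uM Alexa 594-labeled, final) + compound + heparin 20 uM final; 100 mM NaOAc pH 7; 6 hr 37 C; ThT 30 uM final added, 1 hr RT; FP ex 555/em 632 nm.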
Tau fluor cs: counter-screen for tau fibril formation inhibitors | actives 0.93% (n = 280,000) | Potency, µM (highest dose often 57.7 µM), for inactives: top-dose activity change, negative = decrease | AID 1463 | tau K18 P301L Alexa594 fluorescence, heparin fibrillization; note: potency is the fitted concentration of half-maximal effect; nearly all actives have a fitted effect of over 55% in size
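Human tau K18 P301L (15 uM unlabeled, 0.24 uM Alexa 594-labeled) in 100 mM sodium acetate pH 7 with 20 uM heparin, 6 hr at 37 C. ThT 30 uM added, 1 hr ambient; Alexa 594 FP and total fluorescence read at 555/632 nm.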
Tau ThT inhib: inhibitors of human tau fibril formation, thioflavin T binding | Potency, µM (highest dose often 57.4 µM), without a hit: at the top dose activity, negative = inhibition, hits mostly inhibitors | recombinant tau K18 P301L (four-repeat tau fragment), heparin-induced fibrillization, ThT fluorescence | actives 2.1% (n = 270,000); note: potency is the fitted concentration of half-maximal effect; nearly all actives have a fitted effect of over 55% in size
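Heparin-induced fibrillization of the P301L-mutant K18 repeat-domain fragment of human tau was followed by ThT binding in quantitative high-throughput format.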
Coupling enz: coupling enzyme interference in Giardia aldolase counter-screen. actives 0.67% (n = 290,000). AID 2472. coupling enzyme system counterscreen, AmpLite Red fluorescence. activity change, negative = inhibition, % at 58.2 µM, hits read low; in the data active = activity change below about -30%
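Counterscreen of the coupled detection system alone, without aldolase: glyceraldehyde-3-phosphate coupling enzymes plus AmpLite Red readout. Compounds at 57.5 uM final, 10 min RT preincubation, 20 min RT reaction, fluorescence 525/598 nm.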
Numbers without * were called inactive; ? = inconclusive; . = no result given; ! = not confirmed by another sample; [ ] = remark or other dose. Unless noted, calls come from the whole dose curve; as a rule, active = well fitted curve in the direction sought with a large enough effect; inconclusive = small, poorly fitted or top-dose-only effect, or another doubt; inactive = no such curve, though single readings can be large; an effect the other way counts as inactive or inconclusive. % is set by controls: 0 for no effect and ±100 for the full control effect.

SMILES	Tau FP inhib	Tau fluor cs	Tau ThT inhib	Coupling enz
COCCCNS(=O)(=O)c1ccc2c(c1)OCCO2	-6%	0%	1%	7
COc1ccc(/C=C/C(=O)c2ccc3ccccc3c2O)cc1CN1CCOCC1	-15%	-23%	16µM*	-3
CC(=O)Nc1cccc(NC(=O)CSc2cn(CC(=O)N3CCCCCC3)c3ccccc23)c1	0%	-10%	-11%	.
Cc1cc(C)c(C(=O)CSC2=NC(N)=C(C#N)C3(CCCCC3)C2C(N)=O)cc1C (configuration not stated)	?	?	28µM*	-2
O=[N+]([O-])C1=CC=C2C(=NC3(CCCCC3)N2O)C1=NCCO	-4%	-8%	-15%	-53*
O=C1C=C(NC2=CC3OC(c4ccccc4)OCC3OC2=O)CCC1 (configuration not stated)	?	-10%	28µM*	1
CCC(CC)c1nn2c(=O)cc(COc3ccc(NC(=O)c4cccc(C)c4)cc3)nc2s1	-9%	-15%	?	.
CCc1ccc(C2=NN(CCC(=O)NCCc3ccc(Cl)cc3)C(=O)CC2)cc1	0%	-3%	-15%	.
COc1ccccc1NCC(O)Cn1c2ccccc2c2ccccc21 (configuration not stated)	?	10µM*[quencher]	?	-5
Cc1cc(Nc2cccc(F)c2)nc(-c2ccccc2O)n1	11µM*	?	-9%	-3
COC(=O)CCCC1=CC2=CC(=O)C(C)(OC(=O)c3cccs3)C(=O)C2=CN1Cc1ccc2c(c1)OCO2 (configuration not stated)	?	-8%[11.6 µM]	13µM*!	-20
CCC(=O)N1CCc2cc(Br)cc(S(=O)(=O)NCCc3ccc(C)cc3)c21	2%	-14%	-7%	.
O=c1c2ccccc2ncn1Cc1ccc(Cl)c(Cl)c1	.	.	.	0
CCOC(=O)C1CCN(C(c2ccc(OCC)cc2)c2c(O)cc(C)n(CCOC)c2=O)CC1 (configuration not stated)	?	-6%	?	.
CCOc1cc(C2C(C(=O)OC)=C(C)NC3=C2C(=O)c2ccccc23)c(Br)cc1O (configuration not stated)	11%	14µM*[quencher]	5µM*	.
CCOC(=O)c1ccc(Oc2cn[nH]c2-c2ccc(O)cc2O)cc1	?	13µM*[quencher]	?	0
CC1CCCCN1S(=O)(=O)c1cc2c(=O)nc3ccccn3c2cc1Cl (configuration not stated)	-2%	6%	12%	.
CN1C(=O)c2c(sc3c2CCCC3)NC1c1ccccc1O (configuration not stated)	-11%	?	?	-7
O=S(=O)(c1ccccc1)c1nnn2c1nc(NCc1cccs1)c1sccc12	?	2%	?	.
O=C(N=Nc1ccc(NOC(=O)c2ccccc2Br)cc1)c1ccccc1O	?	?	10µM*	-25
Cc1c(CN(C)C)c2c(n1C)C(=O)c1ccc(Br)cc1-2	7%	-7%	?	-3
COc1ccc(C(=O)/C(=C/O)N=Nc2ccc(F)cc2)cc1	-9%	-29%	28µM*	4
C=CC1=C2C=C(C3CC3)N(Cc3ccc4c(c3)OCO4)C=C2C(=O)C(C)(OC(=O)c2ccco2)C1=O (configuration not stated)	-1%[11.6 µM]	-14%[11.6 µM]	?	-6
COC(=O)CCCC1=CC2=CC(=O)C(C)(OC(=O)c3cccs3)C(=O)C2=CN1C(CO)CO (configuration not stated)	-5%[11.6 µM]	0%[11.6 µM]	-2%[11.5 µM]	-11
CC(C)=CCC/C(C)=C/CO/N=C1/C[C@@H](O)[C@@H](O)[C@@H]2[C@@H]3C(=O)N(c4cccc(Oc5ccccc5)c4)C(=O)[C@H]3CC[C@@H]12	-4%[11.6 µM]	-4%[11.6 µM]	-1%[11.5 µM]	1
SMILES	Tau FP inhib	Tau fluor cs	Tau ThT inhib	Coupling enz
NC(=O)c1ccc(N=Nc2c(-c3ccccc3)[nH]n(-c3ccccc3)c2=O)cc1	15%	?	?	1
COc1ccc(C(=O)Nc2cc3cc(Cl)ccc3oc2=O)cc1OC	-18%	-4%	-5%	.
COc1cccc(OC)c1OCCNC(C)(C)C	-7%	0%	-5%	-1
Cc1coc2cc3oc(=O)c(CC(=O)NCc4cccc(Cl)c4)c(C)c3cc12	-13%	-6%	3%	.
CCC1CN(C(=O)N2CCC(C(=O)NCCc3ccc(Cl)cc3)CC2)c2ccccc2O1 (configuration not stated)	12%	5µM*[quencher]	-4%	.
O=c1ccn(-c2cccc(C(F)(F)F)c2)nc1-c1ccn(-c2ccccc2)n1	-5%	-16%	-12%	-38*
Cc1ccc(NC(=O)Cn2c(=O)n(Cc3nc(-c4ccccc4)no3)c(=O)c3cc4c(cc32)OCO4)cc1F	?	-17%	19%	.
CCC(CC)C(=O)Nc1nnc(S(=O)(=O)N(C)c2cc(C)cc(C)c2)s1	-11%	-13%	-10%	.
COc1cccc(-c2nc(SCC(=O)NC3CCCC3)c(-c3ccc(F)cc3)[nH]2)c1	10%	13µM*[quencher]	?	.
Cc1c(/C=N/NC(=O)CNc2ccccc2)c2ccccn2c1C(=O)c1ccc(Cl)cc1	?	?	?	2
O=C1CCCC2=C1C(c1ccc(O)c(O)c1)c1c(ccc3ncccc13)N2 (configuration not stated)	-17%	?	?	-72*
COc1cccc(CNC(=O)CN(C)S(=O)(=O)c2cccc3cccnc23)c1	-10%	-17%	-10%	0
CC(=O)Nc1sc2c(c1C(N)=O)CCCC2	-1%	-5%	-8%	-1
CC(=S)/C=C1\Sc2ccccc2N1C	-11%	25%	14µM*	1
Cn1cc(C=C2C(=O)Nc3cccnc32)c2ccccc21	7%	?	10µM*	-10
Cc1ccc(Cl)cc1NC(=O)C(=O)NCC(c1cccnc1)N1CCc2ccccc21 (configuration not stated)	?	?	-12%	.
COCCCNS(=O)(=O)c1ccc2[nH]c3c(c2c1)CCCCC3	.	.	.	1
Cc1nn(C(=O)c2ccc(Br)cc2)c(C)c1S(=O)(=O)N1CCOCC1	8%	6%	-13%	.
CCC1CN(C(=O)N2CCC(C(=O)Nc3ccccc3F)CC2)c2ccccc2O1 (configuration not stated)	3%	2.5µM*[quencher]	-6%	.
O=C1NC(=S)/C(=C\c2ccc(-c3ccccc3Cl)o2)S1	?	?	7.9µM*	1
CC(C)CCCC(C)C1CCC2C3CC=C4CC(=O)CC[C@@]4(C)C3CC[C@@]12C (some centres not stated)	-1%	-7%	-15%	1
Cc1ccc(C)c(N2C(=O)N(C)c3ccccc3S2(=O)=O)c1	-9%	-26%	-11%	.
Nc1ccc(S(=O)(=O)NC2(C(F)(F)F)NC(=O)N(c3cccc(Cl)c3)C2=O)cc1 (configuration not stated)	4%	1%	3%	.
CCOC(=O)c1ccc(Nc2cc(C)nc(-c3ccccc3O)n2)cc1	10µM*	?	?	2
COc1cccc(Nc2nc(N)c([N+](=O)[O-])c(NCc3ccccc3)n2)c1	?	16µM*[quencher]	?	-3
O=C(Nc1ccc(Cl)c(Cl)c1)OCc1cccnc1	14µM*	?	18%	-1
O=C(N/N=C/c1ccc(-c2ccccc2[N+](=O)[O-])o1)c1cccnc1	?	-24%	7.1µM*	-12
COc1ccc(NC(=O)CSc2nc3c(cc2C#N)CN(C)CC3)cc1	-2%	-21%	?	-13
